Target: Tubulin alpha-1C chain (UniProt Q9BQE3)
Assay: cross-link between two proteins; cross-linking mass spectrometry

Sequence of UniProt Q9BQE3 (Q9BQE3 whole entry): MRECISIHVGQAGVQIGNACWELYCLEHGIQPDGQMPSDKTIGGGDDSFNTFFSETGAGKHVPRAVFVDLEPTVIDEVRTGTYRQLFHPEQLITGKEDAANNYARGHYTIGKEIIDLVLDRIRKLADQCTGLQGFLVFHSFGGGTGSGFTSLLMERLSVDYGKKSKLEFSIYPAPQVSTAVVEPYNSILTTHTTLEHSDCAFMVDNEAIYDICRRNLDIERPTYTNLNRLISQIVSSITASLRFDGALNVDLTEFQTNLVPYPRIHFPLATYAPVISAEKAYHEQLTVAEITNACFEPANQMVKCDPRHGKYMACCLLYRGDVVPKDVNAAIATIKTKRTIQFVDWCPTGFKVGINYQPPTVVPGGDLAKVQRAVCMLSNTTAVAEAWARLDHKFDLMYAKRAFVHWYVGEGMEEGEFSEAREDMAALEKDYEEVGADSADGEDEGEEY

## Tubulin beta chain, P07437
  listed as a hit: yes

Source: PMC11442847
